Some test systems named below: T-47D breast; BT-549 breast; MDA-MB-435 melanoma; SW-620 colon; MCF7 breast; HCT-116 colon; HCC-2998 colon; KM12 colon.
Assay in all cases: NCI-60 one-dose screen, 48 h (100 = growth as untreated, 0 = no growth, -100 = all killed)
What all share (conditions): 10 µM unless noted

About 83,000 compounds went through this panel and 20% of them were active in at least one assay; those are over-represented in the sample as a whole.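 Note: values are percent growth. 100 is the growth of untreated cells, values between 100 and 0 indicate rising inhibition; between -100 and 0 indicates cell death.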 A number with no mark means an inactive call. The source made the active and inactive calls. Rule for the calls: active = growth percent below 10; inactive = the rest.

On to `N[C@H]1CCC[C@@H]1NCCCCN1C(=O)c2cccc3cc([N+](=O)[O-])cc(c23)C1=O`, for which the growth is 57.5% in the assay on T-47D breast; 68.3% in the assay on BT-549 breast; 53.2% in the assay on MDA-MB-435 melanoma; 26.7% with SW-620 colon; 19.7% in the assay with MCF7 breast; 9.25% (active) in the assay on HCT-116 colon. In addition, the growth with HCC-2998 colon was 51.9%; in the assay with KM12 colon, 36.6%.

For `CCNc1nc(O)c(/C=C2\C=Nc3ncccc32)s1`, the growth with T-47D breast is -9.7% (active); in the assay on BT-549 breast, -50.4% (active); in the assay on MDA-MB-435 melanoma it was -0.802% (active); in the assay with SW-620 colon it was 6.52% (active); with MCF7 breast it was 3.97% (active); in the assay with HCT-116 colon, 3.99% (active). The growth in the assay on HCC-2998 colon is 10.2%; in the assay with KM12 colon it was 6.24% (active).

On to `O=C(Cc1ccccc1)Nc1cccc(N=Cc2ccccc2O)c1`, for which the growth was 91.8% in the assay on T-47D breast; 115% with BT-549 breast; 97.8% with MDA-MB-435 melanoma; 109% in the assay with SW-620 colon; 94.4% with MCF7 breast; 108% in the assay on HCT-116 colon. Besides, the results for the growth in the assay on HCC-2998 colon and in the assay on KM12 colon were 106% and 98.1%, respectively.

For `CCc1n(Cc2ccc3ccccc3n2)cc[n+]1Cc1ccc2ccccc2n1`, the growth with T-47D breast is -3.68% (active); in the assay on BT-549 breast it was 13.4%; in the assay on MDA-MB-435 melanoma, 14%; in the assay on SW-620 colon it was 38.5%; with MCF7 breast, 13.5%; in the assay with HCT-116 colon, 35%. In addition, the growth with HCC-2998 colon was 27.3%; in the assay on KM12 colon, 12.2%.

For `O=C1/C(=C\c2cccc3nccnc23)SC(=S)N1CCc1ccc(O)cc1`, the growth is 82.5% in the assay on T-47D breast; 96% in the assay with BT-549 breast; 97.4% in the assay on MDA-MB-435 melanoma; 101% with SW-620 colon; 94.4% with MCF7 breast; 92% in the assay with HCT-116 colon. For the same compound, the growth was 116% in the assay on HCC-2998 colon and 97.1% in the assay on KM12 colon.

Take `COC(=O)N1CC(Oc2ccccn2)C2CC1c1ccccc1O2` (stereo not drawn): the growth in the assay with T-47D breast was 99.9%; with BT-549 breast, 99.5%; in the assay on MDA-MB-435 melanoma, 105%; in the assay with SW-620 colon it was 102%; in the assay with MCF7 breast, 102%; with HCT-116 colon it was 97.2%. For the same compound, the growth was 104% in the assay with HCC-2998 colon and 107% in the assay with KM12 colon.

With `CCN(CC)c1ccc(/C=N/NC(=O)Cc2ccc(Nc3ccnc(C(F)(F)F)c3)cc2)c(O)c1`, the growth with T-47D breast was 27.6%; with BT-549 breast, 41.9%; with MDA-MB-435 melanoma, 23.9%; with SW-620 colon, 35.6%; in the assay on MCF7 breast, 20.9%; in the assay with HCT-116 colon it was 19.6%. The values for the growth in the assay on HCC-2998 colon and with KM12 colon were 26.9% and 41%, respectively.

`O=C(Nc1ccccc1N1CCCC1=O)c1oc2ccc(F)cc2c1-c1cnn(-c2ccccc2)c1`: the growth with T-47D breast is 35.4% [50 µM]; in the assay on BT-549 breast it was 56.7% [50 µM]; with MDA-MB-435 melanoma, 62.2% [50 µM]; in the assay on SW-620 colon, 75.4% [50 µM]; in the assay with MCF7 breast, 43.8% [50 µM]; in the assay on HCT-116 colon, 23.8% [50 µM]. The growth is 90.5% [50 µM] with HCC-2998 colon and 47.4% [50 µM] in the assay with KM12 colon.

Turning to `CCOC(=O)C#Cc1c(C(=O)OCC)nnn1Cc1ccc(C(F)(F)F)cc1`, the growth was 31.8% in the assay on T-47D breast; 63.1% in the assay with BT-549 breast; 63.8% in the assay with MDA-MB-435 melanoma; -23.9% (active) in the assay with SW-620 colon; 1.53% (active) in the assay on MCF7 breast; 31.1% with HCT-116 colon. Further, the growth in the assay on HCC-2998 colon was 102%; in the assay on KM12 colon, 89.4%.

In the case of `Cc1ccc(CNc2c3ccccc3nc3ccccc23)cc1`, the growth with T-47D breast was 25.1%; with BT-549 breast it was 71.3%; with MDA-MB-435 melanoma it was 31.2%; in the assay on SW-620 colon, 20.2%; with MCF7 breast, 9.04% (active); in the assay with HCT-116 colon it was 12%. Further, the growth in the assay on HCC-2998 colon is -2.62% (active); with KM12 colon, 23.4%.

Turning to `CC1=C(C(=O)Nc2nc(-c3ccc(Cl)cc3)cs2)[C@H](c2ccc(O)cc2)NC(=O)N1`, the growth in the assay on T-47D breast is 70.5%; in the assay on BT-549 breast, 90.4%; with MDA-MB-435 melanoma it was 101%; in the assay on SW-620 colon, 102%; with MCF7 breast, 101%; in the assay with HCT-116 colon, 95.4%. Also, the growth was 108% with HCC-2998 colon and 96.9% with KM12 colon.

For `CSC1=Nc2c(c(C)c(-c3ccccc3)n2CCCC(=O)O)C2=NC(=O)C[C@H](C)N12`, the growth with T-47D breast is 113%; in the assay with BT-549 breast it was 105%; in the assay with MDA-MB-435 melanoma it was 102%; with SW-620 colon, 102%; in the assay with MCF7 breast, 88.8%; with HCT-116 colon it was 101%. Besides, the growth in the assay with HCC-2998 colon was 104%; in the assay on KM12 colon it was 97.1%.

Consider `C=CC(=O)Nc1ccc(Oc2nccc(Nc3nnc(-c4ccc(C)cc4)s3)n2)cc1`, for which the growth with T-47D breast is 89.2%; in the assay with BT-549 breast, 73.4%; in the assay with MDA-MB-435 melanoma, 0.25% (active); in the assay with SW-620 colon, 49.5%; in the assay with MCF7 breast, 80.6%; in the assay with HCT-116 colon, 94.9%. For the same compound, the growth was 110% in the assay on HCC-2998 colon and 84% in the assay on KM12 colon.

For the compound `COc1ccc(C2=CC(c3cc(OC)c(OC)c(OC)c3)n3ncnc3N2)cc1` (stereo not drawn), the growth was 62.9% in the assay with T-47D breast; 4.42% (active) in the assay with BT-549 breast; -21.9% (active) in the assay with MDA-MB-435 melanoma; 21.5% in the assay on SW-620 colon; 15% in the assay on MCF7 breast; 0.658% (active) in the assay on HCT-116 colon. For the same compound, the growth in the assay on HCC-2998 colon is 26.5%; in the assay with KM12 colon, 6% (active).

Regarding `O=C1c2ccccc2C(=O)c2c1c(C(=O)NCc1ccccc1)c1ccccn21`, the growth in the assay on T-47D breast is 103%; in the assay on BT-549 breast it was 101%; in the assay with MDA-MB-435 melanoma it was 103%; with SW-620 colon, 94.2%; in the assay with MCF7 breast, 79%; in the assay on HCT-116 colon, 97.1%. For the same compound, the growth with HCC-2998 colon was 99.9%; in the assay on KM12 colon it was 101%.

Turning to `C=CC(=O)Nc1ccc(Nc2nccc(-c3ccc(N4CCCC4)c(C#N)c3)n2)cc1`, the growth was 41.5% with T-47D breast; 45.6% with BT-549 breast; -11.8% (active) in the assay on MDA-MB-435 melanoma; 3% (active) in the assay with SW-620 colon; 9.75% (active) with MCF7 breast; 24.8% in the assay on HCT-116 colon. Further, the growth was 31.5% in the assay on HCC-2998 colon and 14.6% in the assay on KM12 colon.

Source of the values: PubChem BioAssay (NCI).
